Common to all, as to details: n = 1
Experiment [1] deals with AAK1.
In experiment [2] the test system is ABL1-nonphosphorylated.
In experiment [3] the test system is ABL1-phosphorylated.
For experiment [4], the system named is ABL2.
Experiment [5] concerns ACVR1B.
For experiment [6], the system named is ACVR1.
The subject of experiment [7] is ACVR2A.
Setting [8] is: concentration: 1 μM, replicates: in singlicate.

Like-named read-outs stand apart in the source and are kept apart here.
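Also: KINOMEscan kinase panel screen.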

As for `O=S(=O)(c1ccc(-c2ccnc3[nH]ccc23)cc1)N1CCCC1` [GSK846226], the “%Inh” value in experiment [1] (setting [8]) was determined as 60%; in experiment [2] (setting [8]), 0%; in experiment [3] (setting [8]), 0%; in experiment [4] (setting [8]), 0%; in experiment [5] (setting [8]) it was 0%; in experiment [6] (setting [8]), 24%. The “%Inh” value in experiment [7] (setting [8]) was 0%.
Turning to `CS(=O)(=O)c1ccc(-c2c(-c3ncn[nH]3)sc(N3CCOCC3)c2C#N)cc1`, the “%Inh” value in experiment [1] (setting [8]) is 18%; in experiment [2] (setting [8]), 30%; in experiment [3] (setting [8]) it was 13%; in experiment [4] (setting [8]) it was 7%; in experiment [5] (setting [8]), 14%; in experiment [6] (setting [8]), 0%. The “%Inh” value in experiment [7] (setting [8]) was 0%.
As to `COc1ccc(Nc2nccc(NCCNC(=O)Nc3ccccc3F)n2)cc1` [GSK1379901], the “%Inh” value in experiment [1] (setting [8]) turned out to be 80%; in experiment [2] (setting [8]), 0%; in experiment [3] (setting [8]) it was 1%; in experiment [4] (setting [8]), 0%; in experiment [5] (setting [8]), 0%; in experiment [6] (setting [8]) it was 21%. The “%Inh” value in experiment [7] (setting [8]) was 0%.
For the molecule `COc1cc2ncn(-c3cc(OCC4CCCO4)c(C(N)=O)s3)c2cc1OC` (stereo not drawn) [GSK204607], the “%Inh” value in experiment [1] (setting [8]) is listed as 17%; in experiment [2] (setting [8]), 0%; in experiment [3] (setting [8]), 0%; in experiment [4] (setting [8]), 0%; in experiment [5] (setting [8]), 0%; in experiment [6] (setting [8]), 46%. The “%Inh” value in experiment [7] (setting [8]) stood at 0%.
As for `COc1ccc(C2=C(Nc3cccc(C(=O)O)c3)C(=O)NC2=O)cc1` [SB-390765], the “%Inh” value in experiment [1] (setting [8]) is on record as 4%; in experiment [2] (setting [8]), 35%; in experiment [3] (setting [8]), 0%; in experiment [4] (setting [8]) it was 1%; in experiment [5] (setting [8]), 7%; in experiment [6] (setting [8]), 100%. Moreover, in experiment [7] (setting [8]), the “%Inh” value is listed as 0%.
`Cc1ccc(NC(=O)Nc2cccc(C(F)(F)F)c2)cc1` [GSK955403]: the “%Inh” value was determined as 26% in experiment [1] (1 µM); 49% in experiment [2] (1 µM); 23% in experiment [3] (1 µM); 3% in experiment [4] (1 µM); 85% in experiment [5] (1 µM); 10% in experiment [6] (1 µM). Further, the “%Inh” value in experiment [7] (1 µM) was 2%.
As for `CN1C(=O)C(Nc2ccc(Cl)c(C(=O)O)c2)=C(c2ccc(Cl)cc2)C1=O` [SB-404290], the “%Inh” value is given as 100% in experiment [1] (setting [8]); 21% in experiment [2] (setting [8]); 0% in experiment [3] (setting [8]); 19% in experiment [4] (setting [8]); 4% in experiment [5] (setting [8]); 12% in experiment [6] (setting [8]). In addition, the “%Inh” value in experiment [7] (setting [8]) was determined as 0%.
Consider `Cc1cccc(-c2nc(Nc3cccc(C(N)=O)c3)c3ccccc3n2)n1` [GW876019], for which the “%Inh” value in experiment [1] (setting [8]) came to 0%; in experiment [2] (setting [8]), 25%; in experiment [3] (setting [8]), 20%; in experiment [4] (setting [8]), 15%; in experiment [5] (setting [8]), 83%; in experiment [6] (setting [8]), 0%. For the same molecule, the “%Inh” value in experiment [7] (setting [8]) came out at 12%.
Take `CCn1c(-c2ccccn2)nc2cnccc21` [SB-736398]: the “%Inh” value in experiment [1] (setting [8]) came to 0%; in experiment [2] (setting [8]) it was 0%; in experiment [3] (setting [8]), 4%; in experiment [4] (setting [8]), 0%; in experiment [5] (setting [8]) it was 0%; in experiment [6] (setting [8]), 18%. Also, the “%Inh” value in experiment [7] (setting [8]) is 0%.
On to `CS(=O)(=O)c1ccc(-c2nc3n(c2-c2ccncc2)CCC3)cc1` [SKF-105942], for which the “%Inh” value is listed as 14% in experiment [1] (setting [8]); 0% in experiment [2] (setting [8]); 8% in experiment [3] (setting [8]); 9% in experiment [4] (setting [8]); 0% in experiment [5] (setting [8]); 10% in experiment [6] (setting [8]). Besides, the “%Inh” value in experiment [7] (setting [8]) is given as 0%.
As for `Cn1cncc1-c1ccc2ncnc(Nc3ccc(OCc4ccccc4)cc3)c2c1` [GW320571], the “%Inh” value was found to be 2% in experiment [1] (setting [8]); 0% in experiment [2] (setting [8]); 10% in experiment [3] (setting [8]); 10% in experiment [4] (setting [8]); 2% in experiment [5] (setting [8]); 22% in experiment [6] (setting [8]). In addition, in experiment [7] (setting [8]), the “%Inh” value came to 16%.
With `COc1ccc(Nc2nccc(-c3cccc(NC(=O)c4cc5cc(F)ccc5[nH]4)c3)n2)cc1` [GSK1229782], the “%Inh” value in experiment [1] (setting [8]) came to 47%; in experiment [2] (setting [8]) it was 85%; in experiment [3] (setting [8]) it was 78%; in experiment [4] (setting [8]), 53%; in experiment [5] (setting [8]), 0%; in experiment [6] (setting [8]) it was 9%. In addition, in experiment [7] (setting [8]), the “%Inh” value is listed as 13%.
On to `Cl.Oc1ccc(-c2nc(-c3ccccc3)[nH]c2-c2ccncc2)cc1` [SB-428218], for which the “%Inh” value came to 7% in experiment [1] (setting [8]); 72% in experiment [2] (setting [8]); 56% in experiment [3] (setting [8]); 30% in experiment [4] (setting [8]); 0% in experiment [5] (setting [8]); 7% in experiment [6] (setting [8]). Besides, the “%Inh” value in experiment [7] (setting [8]) was 0%.
As to `Cc1nnc(-c2ccc3occ(-c4ccc(S(C)=O)cc4)c3c2)[nH]1` (stereo not drawn), the “%Inh” value in experiment [1] (setting [8]) worked out at 25%; in experiment [2] (setting [8]) it was 17%; in experiment [3] (setting [8]), 0%; in experiment [4] (setting [8]), 7%; in experiment [5] (setting [8]) it was 0%; in experiment [6] (setting [8]), 0%. Besides, the “%Inh” value in experiment [7] (setting [8]) is 23%.
For `Cc1ccc(-c2cc(-c3c[nH]nc3-c3ccccn3)ccn2)cc1` [GW684088], the “%Inh” value in experiment [1] (setting [8]) came out at 22%; in experiment [2] (setting [8]), 35%; in experiment [3] (setting [8]), 21%; in experiment [4] (setting [8]) it was 0%; in experiment [5] (setting [8]) it was 65%; in experiment [6] (setting [8]), 29%. For the same molecule, the “%Inh” value in experiment [7] (setting [8]) is given as 0%.
With `O=c1cc(N2CCOCC2)nc2n(Cc3cccc(Cl)c3Cl)ccn12` [GSK2286295], the “%Inh” value in experiment [1] (setting [8]) is on record as 6%; in experiment [2] (setting [8]), 0%; in experiment [3] (setting [8]) it was 0%; in experiment [4] (setting [8]), 3%; in experiment [5] (setting [8]) it was 0%; in experiment [6] (setting [8]) it was 0%. For the same molecule, the “%Inh” value in experiment [7] (setting [8]) was found to be 0%.
In the case of `Cl.c1ccc(-c2n[nH]cc2-c2ccnc(-c3ccc(CN4CCOCC4)cc3)c2)nc1` [GW776245], the “%Inh” value in experiment [1] (setting [8]) was 25%; in experiment [2] (setting [8]), 62%; in experiment [3] (setting [8]), 61%; in experiment [4] (setting [8]), 0%; in experiment [5] (setting [8]) it was 80%; in experiment [6] (setting [8]) it was 7%. Besides, the “%Inh” value in experiment [7] (setting [8]) is reported as 11%.
With `Cn1ccc2ncnc(Oc3ccc(NC(=O)Nc4ccccc4)cc3)c21`, the “%Inh” value in experiment [1] (setting [8]) came out at 0%; in experiment [2] (setting [8]), 26%; in experiment [3] (setting [8]) it was 0%; in experiment [4] (setting [8]), 0%; in experiment [5] (setting [8]), 0%; in experiment [6] (setting [8]) it was 0%. Further, in experiment [7] (setting [8]), the “%Inh” value was found to be 0%.

The values are drawn from paper PMC5540273 (PLoS ONE, 2017).
